Test results taken from the supplement of paper PMC13380429.
Structures can show the parent of a compound that is named as a salt. A number with no mark means an inactive call.

The molecules below were run on Vero E6 infected with SARS-CoV-2 (assay: SARS-CoV-2 infection rate relative to infected DMSO; higher = more infection, active = 60 or less). Conditions: 24 h.

Row | Compound | SARS-CoV-2 infection rate
1 | Cc1oc(=O)oc1CN1CCN(c2cc3c(cc2F)c(=O)c(C(=O)O)c2n3C(C)S2)CC1 (stereo not given) [prulifloxacin] (10 µM) | 97%
2 | Oc1ccc(Cl)cc1 [parachlorophenol] (10 µM) | 98%
3 | CC[C@@H](C)Nc1cc(C(=O)N[C@H]2C[C@H]3CC[C@@H](C2)N3c2ccc(C(=O)C3CC3)cn2)c(C)cc1C(N)=O (10 µM) | 98.5%
4 | CC(C)CN(C[C@@H](O)[C@H](Cc1ccccc1)NC(=O)O[C@H]1CCOC1)S(=O)(=O)c1ccc(N)cc1 [amprenavir] (10 µM) | 110%
5 | COC(=O)N[C@H](C(=O)N1CC2(CC2)C[C@H]1c1nc(-c2ccc3c(c2)C(F)(F)c2cc(-c4ccc5[nH]c([C@@H]6[C@H]7CC[C@H](C7)N6C(=O)[C@@H](NC(=O)OC)C(C)C)nc5c4)ccc2-3)c[nH]1)C(C)C [ledipasvir] (10 µM) | 99.5%
6 | COc1ccc(Cl)cc1C(=O)NCCc1ccc(C(=O)O)cc1 [meglitinide] (10 µM) | 102%
7 | C=CCSCC1Nc2cc(Cl)c(S(N)(=O)=O)cc2S(=O)(=O)N1 (stereo not given) [althiazide] (10 µM) | 98%
8 | Cc1cc(-c2ccccc2)nnc1NCCN1CCOCC1 [minaprine] (10 µM) | 103%
9 | NC[C@H]1O[C@H](O[C@H]2[C@H](O)[C@@H](O[C@H]3O[C@H](CO)[C@@H](O)[C@H](N)[C@H]3O)[C@H](N)C[C@@H]2N)[C@H](N)[C@@H](O)[C@@H]1O [bekanamycin] (10 µM) | 103%
10 | O=C(Nc1ccccc1)c1cc([N+](=O)[O-])ccc1Cl (10 µM) | 94.5%
11 | O=C1COc2nccc(-c3ccccc3F)c2CN1Cc1cc(C(F)(F)F)cc(C(F)(F)F)c1 (10 µM) | 108%
12 | CSc1ccc(C(=O)N[C@@H]2CCCC[C@@H]2NC(=O)CNC(=O)c2cc(C(F)(F)F)ccc2NC(=O)NC(C)C)cc1 (10 µM) | 93.5%
13 | CC(C)C[C@H](NC(=O)CNC(=O)c1cc(Cl)ccc1Cl)B1OC(=O)C(CC(=O)O)(CC(=O)O)O1 [ixazomib-citrate] (0.833333 µM) | 106%
14 | CC(C)C[C@@H](C(=O)N[C@H](C(=O)OC1CCCC1)c1ccccc1)[C@H](O)C(=O)NO [tosedostat] (10 µM) | 97%
15 | CCC[C@H](Nc1nc(-c2ccc(NC(=O)NCC)c(OC)c2)ncc1C)c1cccnc1 (10 µM) | 116%
16 | CC[C@@]1(O)C(=O)OCc2c1cc1n(c2=O)Cc2cc3c(CN(C)C)c(O)ccc3nc2-1 [topotecan] (10 µM) | 108%
17 | CCSC(=N)N [EIT-hydrobromide] (10 µM) | 102%
18 | Cc1cc(C(=O)Nc2cccc(C(=O)Nc3cccc(C(F)(F)F)c3)c2)on1 (10 µM) | 115%
19 | C[C@@H](N[C@H]1CCCC[C@@H]1NC(=O)c1ccc(Cl)cc1)c1cccc2ccccc12 [Calhex-231] (10 µM) | 91.5%
20 | COc1cc(C(=O)NCCCCCC(=O)O)cc(OC)c1OC [capobenic-acid] (10 µM) | 108%
21 | COc1cc2nccc(Oc3ccc(NC(=O)NC4CC4)c(Cl)c3)c2cc1C(N)=O [lenvatinib] (10 µM) | 100%
22 | C[C@H]1CO[C@@H]2Cn3cc(C(=O)NCc4ccc(F)cc4F)c(=O)c(O)c3C(=O)N12 (10 µM) | 108%
23 | N=C1CCCN1Cc1[nH]c(=O)[nH]c(=O)c1Cl [tipiracil] (10 µM) | 106%
24 | COc1ccc(-c2cc(=O)c3c(O)cc(O)cc3o2)cc1O [diosmetin] (10 µM) | 106%
25 | CCn1cc(C(=O)O)c(=O)c2cc(F)c(N3CCNC(C)C3)c(F)c21 (stereo not given) [lomefloxacin] (10 µM) | 96.5%
26 | N#Cc1ccc2[nH]cc(CCCCN3CCN(c4ccc5oc(C(N)=O)cc5c4)CC3)c2c1 [vilazodone] (0.833333 µM) | 102%
27 | Cc1cc(SCc2sc(-c3ccc(C(F)(F)F)cc3)nc2C)ccc1OCC(=O)O (10 µM) | 98.5%
28 | C[C@H]1[C@H](OC(=O)CCC(=O)O)O[C@@H]2O[C@@]3(C)CC[C@H]4[C@H](C)CC[C@@H]1[C@@]24OO3 [artesunate] (0.833333 µM) | 97%
29 | CCc1cc(C(N)=S)ccn1 [ethionamide] (10 µM) | 102%
30 | COc1ccc(N(C(=O)Oc2c(C)cccc2C)c2ccnc(Nc3ccc(N4CCN(C)CC4)cc3)n2)c(OC)c1 (10 µM) | 111%
